# Lassa entry inh: inhibitors of Lassa virus binding or cell entry; Lassa virus pseudotype entry inhibition, cell reporter; Potency, µM (highest dose often 37.9 µM), for inactives: at the highest dose activity change, negative = inhibition, usual class: inhibitors; 300,000 compounds, 1.2% hits; AID 540256; calls by dose curve; tested in HEK293 cells; also: potency is read from the fitted curve at half-maximal effect; nearly all actives have a fitted effect of over 50% in size
# FMDV inh: antivirals against foot and mouth disease virus; 410,000 compounds, 1.2% hits; AID 1159524; FMDV antiviral cell-based qHTS; Potency, µM (top dose mostly 57.9 µM), inactives show at the top dose activity change, negative = inhibition, hits mostly inhibitors; calls by dose curve; tested in HEK293T cells; also: read-out not given here; potency is read from the fitted curve at half-maximal effect; nearly all actives have a fitted effect of over 45% in size
# VACV mCherry inh: inhibitors of vaccinia virus infection (mCherry reporter signal); Vaccinia virus mCherry reporter infection, fluorescence; 310,000 compounds, 0.63% hits; Potency, µM (top dose mostly 36.5 µM), without a hit: top-dose activity change, negative = inhibition, actives largely listed as inhibitors; AID 720579; calls by dose curve; tested in A549 cells; also: potency is read from the fitted curve at half-maximal effect; nearly all actives have a fitted effect of over 35% in size
# HCMV antiviral: human cytomegalovirus inhibition; HFF cells, HCMV-luciferase reporter, 72 h; stronger effect = lower value; activity change, negative = inhibition, % at 57.5 µM; 410,000 compounds, 4.5% hits; in the data active = activity change below about -60%; inconclusive = no clear call, values can overlap the other calls; inactive = above about -39%
#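 Steps: HFFs plated, 16 h 37C; compounds added; HCMV-luciferase added to MOI 1 PFU/cell; 72 h 37C; OneGlo reagent, 5 min room temperature; luminescence read, normalized to controls.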
# Vaccinia Venus: inhibitors of vaccinia virus (Venus reporter) | Vaccinia virus Venus reporter expression, fluorescence | Potency, µM (top dose mostly 36.5 µM), inactives show at the top dose activity change, negative = inhibition, most hits filed as inhibitors | 330,000 compounds, 0.46% hits | AID 720580; calls by dose curve; tested in A549 cells; also: potency is read from the fitted curve at half-maximal effect; nearly all actives have a fitted effect of over 30% in size
# MARV entry inh: Marburg virus entry inhibition | 300,000 compounds, 1.8% hits | AID 540276 | Marburg virus pseudotyped entry inhibition, cell reporter | Potency, µM (highest dose often 37.8 µM), without a hit: at the highest dose activity change, negative = inhibition, usual class: inhibitors; calls by dose curve; tested in HEK293 cells; also: potency is read from the fitted curve at half-maximal effect
# * = called active by the depositor; i = inactive; ? = inconclusive; / = no result shown; ! = not confirmed by another sample; [ ] = remark or other dose. Sampled rows, rich in hits. Any-hit rate of the full collection: about 6.5%. % is scaled to controls: 0 for no effect and ±100 for the full control effect.
SMILES,Lassa entry inh,FMDV inh,VACV mCherry inh,HCMV antiviral,Vaccinia Venus,MARV entry inh
CN(C)S(=O)(=O)c1cccc(NC(=O)CCNC(=O)c2ccccc2Cl)c1,21%,-24%,-13%,19,-13%,4%
Cc1ccc(C(=O)N2CCN(c3ccccc3)CC2)cc1S(=O)(=O)N1CCCC1,?,?,?,?,-29%,?
CCn1c(C(=O)N2CCC(C(=O)N3CCN(c4cc(C)ccc4C)CC3)CC2)cc2sccc21,/,?,-5%,-30,-25%,?
CCC(C)c1ccccc1OCCCCN1CCCC1 (stereo not given),?,?,i,-36,-18%,?
O=C(C[n+]1cccc2cc(Cl)ccc21)c1ccc(Br)cc1,/,/,i,/,126%,/
Cc1ccccc1Cn1ccc(=NCc2ccccc2)cc1,11%,1%,i,-98*,-1%,12%[46.1 µM]
Cn1c(=S)[nH]c2sc3c(c2c1=O)CCC(C(C)(C)C)C3 (stereo not given),/,/,/,-95*,/,/
CCOc1ccccc1NC(=O)COC(=O)/C=C/c1ccc(OC)c(OC)c1,-22%,18µM*,-18%,?,-16%,?
CCCCc1c(-c2ccccc2OC)ncn1Cc1cccc(-c2ccccc2)c1,/,?,-21%,?,?,/
COc1ccccc1Cc1c(-c2ccc(C#N)cc2)nc2c(Cl)cc(C(F)(F)F)cn12,/,-15%,-19%,/,23%,/
Cc1ccc2sc(N(CCCN(C)C)C(=O)CCS(=O)(=O)c3ccccc3)nc2c1C,/,32µM*,/,0,/,/
CCC(C)(C)NC(=O)c1ccc(Sc2nncn2C)c([N+](=O)[O-])c1,6%,6%,-6%,18,-13%,5%
COc1ccc(Cc2noc(-c3ccccc3)n2)cc1OC,/,-20%,i,?,-26%,/
CCc1ccc(/C=C2\SC(=S)N(CCC(=O)N3CCN(C)CC3)C2=O)cc1,/,22%,?,-36,10µM*,/
CCCCC[C@H]1C[C@@H](CC#CCN2CCOCC2)C(=O)O1,/,/,/,/,/,10%
CCOc1cccc(C(=O)NC(=S)Nc2cccc(C)c2)c1,?,-2%,-20%,-99*,-7%,?
Cc1ccc(Cl)cc1S(=O)(=O)N1CCC(C(=O)NC2CCN(Cc3ccccc3)CC2)CC1,-12%[46.1 µM],-14%,-19%,-72*,0%,?
COC(=O)C1=C(C)N(Cc2ccccc2)C(=S)NC1c1cccc(F)c1 (stereo not given),/,/,/,/,/,48%[14.2 µM]
CCCNC(=O)C1(C)CCCN(Cc2ccc(-c3ccccc3)cc2)C1 (stereo not given),/,-19%,33%,64,-10%,/
CC(C)n1nc(C(=O)Nc2cccc(S(=O)(=O)N3CCOCC3)c2)c2ccccc2c1=O,/,-5%,/,23,/,/
N#Cc1c(Nc2ccccc2)[n+]([O-])c2ccc(Cl)cc2[n+]1[O-],3.2µM*,-13%,-15%,?,?,?
CC1=[N+](C)c2c(ccc3cccnc23)C1(C)C,5.6µM*,?,215%,-108*,25%,?
CCOc1ccc(C(=O)NC(=S)Nc2ccccc2N2CCC(C)CC2)cc1[N+](=O)[O-],-23%,?,/,-97*,-9%,?
COCOc1ccc(Br)cc1C(=O)[C@@H]1O[C@@H]1c1cccc(OC)c1,/,/,/,/,/,-17%[14.2 µM]
CC#CCN1C(=O)NC(c2ccccc2)C(C(=O)OCC)=C1c1ccccc1 (stereo not given),/,/,/,/,/,7%[14.2 µM]
SMILES,Lassa entry inh,FMDV inh,VACV mCherry inh,HCMV antiviral,Vaccinia Venus,MARV entry inh
COc1ccc(/C=C2\CCc3ccccc3C2=O)cc1OC,1%,15%,7.9µM*,?,?,-11%
CC(=O)N1CCc2c(sc(NC(=O)C3CCCN3S(=O)(=O)c3cccs3)c2C(N)=O)C1 (stereo not given),2%,28µM*,i,-7,-11%,13%
Cc1ccccc1-c1ccc2ncnc(-n3ccnc3)c2c1,/,40µM*,/,/,/,/
CCN(c1ccccc1)S(=O)(=O)c1cc(NC(=O)Nc2ccccc2C#N)ccc1Cl,-2%,?,?,-68*,-29%,16%
CCCn1c(NCc2ccccc2NS(=O)(=O)c2ccc(C)cc2)nc2ccccc21,?,15%,?,-26,?,6.3µM*
OCC1OC(n2cnc3c(NCc4ccccc4O)ncnc32)C(O)C1O (stereo not given),2.2µM*,-8%,?,-100*,?,?
CCC(=O)Nc1cc2nn(-c3ccc(C)cc3)nc2cc1C,?,6.3µM*,1%,-66*!,-23%,?
COc1ccc(/C=N/NC(=O)COc2ccccc2-c2ccccc2)cc1,?,?,?,-68*,3.5µM*,?
CCO[C@@H]1OC(C(=O)Nc2ccccc2)=C[C@H](c2ccccc2)[C@H]1CCCO,/,-16%,25%,-61*,-1%,/
CC(=O)Nc1ccc(NC(=O)CSc2nnc(-c3ccc4c(c3)OCO4)o2)cc1,/,1%,/,0,/,/
COc1ccc(NC(=O)c2cccc(S(=O)(=O)N(C)c3ccccc3)c2)cn1,?,35µM*,-25%,-75*,-14%,-30%
Cc1ccc(S(=O)(=O)c2nnn3c2nc(NC2CCCCC2)c2sccc23)cc1C,?,-10%,?,-92*,?,/
CCOC(=O)c1sc(NC(=O)c2ccccc2)cc1C,?,36%,/,28,/,?
COC(=O)c1ccc(C(=O)OC)c(NC(=O)CN(c2ccccc2)S(=O)(=O)N(C)C)c1,10µM*!,2%,-5%,-22,-13%,?
CCCCCCSc1cc(-c2nc3ccc(C)cn3c2NCCCC)ccc1OC,/,35µM*,-25%,14,?,/
COc1ccccc1S(=O)(=O)NCc1ccc(C(=O)NC(C)c2ccccn2)cc1 (stereo not given),/,-2%,/,-5,/,/
CCOC(=O)c1ccc(NC(=S)N(CCN(C)C)Cc2cccs2)cc1,?,54%,?,-61*,-2%,?
CCOC(=O)c1cccn1C1C(=O)N(Cc2ccc(Cl)nc2)c2ccc(F)cc21 (stereo not given),/,/,/,9,/,/
CCOC(=O)C1=CC[C@@H](c2ccc([N+](=O)[O-])cc2)N(S(=O)(=O)c2ccc(C)cc2)[C@H]1c1ccccc1,/,-17%,27%,-14,5%,/
Cc1nc(N2CCN(C(=O)c3cccs3)CC2)c2c3c(sc2n1)CCCC3,?,25µM*,?,-21,?,-3%[46.1 µM]
O=S(=O)(c1ccc(Cl)cc1)N1CCC(c2ccncc2)CC1,?,?,i,9,-16%,/
CCCCOc1cccc(C(=O)Nc2ccc(NC(=O)c3cccs3)cc2)c1,?,13%,-14%,-89*,?,?

# Bioassay records deposited in PubChem BioAssay by National Center for Advancing Translational Sciences (NCATS).
